In general, AC50 refers to the midpoint of the concentration-response curve, whichever way the signal moves.

Assay [1] deals with Oxysterols receptor LXR-beta (Homo sapiens) (UniProt P55055). In words: ATG_LXRb_TRANS: Attagene TRANS-FACTORIAL HepG2 Assay for human Liver X Receptor beta (LXRb) (AID 2282981). Particulars: HepG2 Attagene TRANS GAL4-LXRb reporter, mRNA. In short, it runs like this:
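Cells: HepG2, transiently transfected with GAL4-UAS reporter units plus LXRb-Gal4 fusion. Treatment: 24 h. Detection: reporter mRNA by RT-PCR, 6-FAM labelling, HpaI digestion, capillary electrophoresis.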

Assay [2] concerns the target Hepatocyte nuclear factor 4-alpha (Homo sapiens) (UniProt P41235). Nature of the assay: ATG_HNF4a_TRANS: Attagene TRANS-FACTORIAL HepG2 Assay for human Hepatocyte Nuclear Factor 4 alpha (HNF4a) (AID 2282982). Particulars: HepG2 HNF4a transactivation reporter, mRNA readout. In short, it runs like this: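 Transfected HepG2 reporter cells are dosed for 24 h; reporter RNA is reverse-transcribed, amplified, fluorescently labelled and HpaI-digested before CE sizing. Positive-direction fit against DMSO.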

Assay [3] is described as follows: ATG_M_06_TRANS: Attagene TRANS-FACTORIAL HepG2 Assay for M06 Transcription Factor (Internal Marker) (AID 2282983).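 For AC50: potency for rise in reporter mRNA above DMSO baseline.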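 For outcome: reporter transcript level by RT-PCR then capillary electrophoresis fluorescence.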 Particulars: HepG2 Attagene TRANS M06 internal marker reporter. In a few lines: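 Cells: HepG2, transient multi-reporter transfection. Exposure: 24 h. Detection: RT-PCR, 6-FAM labelling, HpaI digestion (2 h, 37 °C), capillary electrophoresis. Baseline: DMSO.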

A short description of assay [4]: ATG_M_32_TRANS: Attagene TRANS-FACTORIAL HepG2 Assay for M32 Transcription Factor (Internal Marker) (AID 2282984).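 Note: transcript level of a background control reporter unit measured by RT-PCR and capillary electrophoresis.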 The conditions noted are these: HepG2 Attagene TRANS M32 internal marker reporter. In a few lines:
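Using transiently transfected HepG2 cells exposed to test chemicals for 24 h, reporter transcripts are converted to labelled cDNA fragments and quantified by capillary electrophoresis. DMSO defines the activity baseline.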

For assay [5], the target named is Nuclear receptor subfamily 4 group A member 2 (Homo sapiens) (UniProt P43354). In words: ATG_NURR1_TRANS: Attagene TRANS-FACTORIAL HepG2 Assay for human Nuclear Receptor Related Protein 1 (NURR1) (AID 2282985). The conditions noted are these: HepG2 Attagene TRANS reporter, mRNA readout. In short, it runs like this: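 Cells: HepG2, transiently transfected. Exposure: 24 h. Detection: fluorescence of labelled RT-PCR products separated by capillary electrophoresis; upward fit versus DMSO.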
Nuclear receptor subfamily 4 group A member 2 (Homo sapiens), sequence (P43354 whole entry, looked up): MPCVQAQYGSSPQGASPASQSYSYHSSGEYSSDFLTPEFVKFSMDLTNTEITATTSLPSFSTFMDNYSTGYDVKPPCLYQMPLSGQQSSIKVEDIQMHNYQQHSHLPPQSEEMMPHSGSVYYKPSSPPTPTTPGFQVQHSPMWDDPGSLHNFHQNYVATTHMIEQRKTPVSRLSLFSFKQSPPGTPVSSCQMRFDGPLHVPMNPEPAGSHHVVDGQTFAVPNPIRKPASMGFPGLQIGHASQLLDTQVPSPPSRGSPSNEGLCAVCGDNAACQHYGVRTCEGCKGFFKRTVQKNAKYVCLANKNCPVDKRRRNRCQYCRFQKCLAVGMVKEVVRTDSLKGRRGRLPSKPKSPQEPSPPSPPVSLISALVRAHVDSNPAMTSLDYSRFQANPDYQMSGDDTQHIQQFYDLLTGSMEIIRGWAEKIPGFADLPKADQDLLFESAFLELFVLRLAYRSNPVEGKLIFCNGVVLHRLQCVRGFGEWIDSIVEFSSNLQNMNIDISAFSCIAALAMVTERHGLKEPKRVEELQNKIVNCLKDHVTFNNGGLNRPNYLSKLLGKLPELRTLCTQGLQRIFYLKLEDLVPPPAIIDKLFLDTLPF

The target of assay [6] is Transcriptional activator Myb (Homo sapiens) (UniProt P10242). Nature of the assay: ATG_Myb_CIS: Attagene CIS-FACTORIAL HepG2 Assay for human Myeloblastosis (Myb) Proto-Oncogene Transcription Factor (AID 2282986; active = hit-call score of the fitted dose curve at least 0.9, where 1 is the maximum; inactive = score below 0.9). Particulars: HepG2 Attagene CIS-FACTORIAL Myb reporter transcription; actives raise or lower the signal. In a few lines:
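Using HepG2 liver cells bearing transiently transfected cis-promoter reporter constructs, the assay measures induction or loss of reporter mRNA after 24 hours of dosing. Detection used fluorescently labeled RT-PCR products separated by capillary electrophoresis.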

In assay [7] the target is Nuclear respiratory factor 1 (Homo sapiens) (UniProt Q16656). In words: ATG_NRF1_CIS: Attagene CIS-FACTORIAL HepG2 Assay for human Nuclear Respiratory Factor 1 (NRF1) Orphan Gene (AID 2282987; active = hit-call score of the fitted dose curve at least 0.9, where 1 is the maximum; inactive = score below 0.9). Particulars: HepG2 NRF1 cis-element reporter, Attagene multiplex; actives raise or lower the signal. In a few lines:
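Reporter mRNA induction or loss in HepG2 cells after 24 h dosing; cis-regulated reporter constructs report endogenous transcription-factor activity. Quantified by RT-PCR/capillary electrophoresis fluorescence, DMSO-referenced.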

Assay [8] can be described thus: ATG_NFI_CIS: Attagene CIS-FACTORIAL HepG2 Assay for human Nuclear Factor I (NFI) (AID 2282989; active = hit-call score of the fitted dose curve at least 0.9, where 1 is the maximum; inactive = score below 0.9). The conditions noted are these: HepG2 cis-regulatory reporter, NFI response element transcription; actives raise or lower the signal. In a few lines:
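Transfected HepG2 liver cells, exposed 24 h, supplied total RNA for oligo(dT) reverse transcription and reporter-specific PCR. Labelled, HpaI-cut fragments were sized by capillary electrophoresis; DMSO set the baseline for bidirectional fitting.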

Assay [9] is described as follows: ATG_M_61_TRANS: Attagene TRANS-FACTORIAL HepG2 Assay for M61 Transcription Factor (Internal Marker) (AID 2282988; active = hit-call score of the fitted dose curve at least 0.9, where 1 is the maximum; inactive = score below 0.9). Particulars: HepG2 Attagene TRANS M61 internal marker reporter. How it is done: ATG_TRANS is a cell-based, multiplexed-readout assay that uses HepG2, a human liver cell line, with measurements taken at 24 hours after chemical dosing in a 24-well plate.ATG_M_61_TRANS is one of 30 assay component(s) measured or calculated from the ATG_TRANS assay. It is designed to make measurements of mRNA induction, a form of inducible reporter, as detected with fluorescence intensity signals by Reverse transcription polymerase chain reaction (RT-PCR) and Capillary electrophoresis technology.Data from the assay component ATG_M_61_TRANS was analyzed into 1 assay endpoint. This assay endpoint, ATG_M_61_TRANS, was analyzed in the positive analysis fitting direction relative to DMSO as the negative control and baseline of activity. […] Furthermore, this assay endpoint can be referred to as a secondary readout, because this assay has produced multiple assay endpoints where this one serves a background control function. […]
Human liver HepG2 cells are transiently transfected with multiple reporter transcription units (MRTUs) in 6-well plates using FuGene 6 reagent (Roche; 3 ml FuGene/1 mg DNA). […] A major difference between the CIS and TRANS system is that in CIS activities of endogenous TFs are measured, whereas the TRANS assay evaluates changes in activities of exogenous, chimeric NR-Gal4 proteins. […]

Assay [10] addresses Oxysterols receptor LXR-alpha (Homo sapiens) (UniProt Q13133). In words: ATG_LXRa_TRANS: Attagene TRANS-FACTORIAL HepG2 Assay for human Liver X Receptor alpha (LXRa) (AID 2282980). Particulars: HepG2 Attagene TRANS reporter, LXRa transactivation. In a few lines: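 Chemical-induced reporter mRNA measured by RT-PCR with fluorescent labelling and capillary electrophoresis after 24 h dosing of transiently transfected HepG2 cells expressing exogenous NR-Gal4 chimeras; increases scored against DMSO baseline.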

Records with an inconclusive call do not appear. Some structures have more than one record in an assay (separate samples or runs), and their calls can disagree. Active and inactive are the calls of the source. Rule for the calls, unless noted: active = hit-call score of the fitted dose curve at least 0.9, where 1 is the maximum; inconclusive = response in the unintended direction; inactive = score below 0.9.

Oxysterols receptor LXR-beta (Homo sapiens), sequence (P55055 whole entry, looked up, the tested form may be a part): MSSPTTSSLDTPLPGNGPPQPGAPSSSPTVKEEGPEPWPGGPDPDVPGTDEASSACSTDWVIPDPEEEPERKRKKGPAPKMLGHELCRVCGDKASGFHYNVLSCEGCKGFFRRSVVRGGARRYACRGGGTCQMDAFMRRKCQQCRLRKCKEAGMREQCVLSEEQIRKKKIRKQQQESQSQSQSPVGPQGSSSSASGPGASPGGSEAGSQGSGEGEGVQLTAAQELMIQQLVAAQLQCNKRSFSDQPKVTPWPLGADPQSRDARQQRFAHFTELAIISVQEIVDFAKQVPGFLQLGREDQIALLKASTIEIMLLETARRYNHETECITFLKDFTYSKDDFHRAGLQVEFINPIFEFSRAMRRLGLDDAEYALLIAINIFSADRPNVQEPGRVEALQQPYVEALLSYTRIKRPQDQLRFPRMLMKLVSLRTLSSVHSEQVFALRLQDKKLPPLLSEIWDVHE
Hepatocyte nuclear factor 4-alpha (Homo sapiens), sequence (P41235 whole entry, looked up): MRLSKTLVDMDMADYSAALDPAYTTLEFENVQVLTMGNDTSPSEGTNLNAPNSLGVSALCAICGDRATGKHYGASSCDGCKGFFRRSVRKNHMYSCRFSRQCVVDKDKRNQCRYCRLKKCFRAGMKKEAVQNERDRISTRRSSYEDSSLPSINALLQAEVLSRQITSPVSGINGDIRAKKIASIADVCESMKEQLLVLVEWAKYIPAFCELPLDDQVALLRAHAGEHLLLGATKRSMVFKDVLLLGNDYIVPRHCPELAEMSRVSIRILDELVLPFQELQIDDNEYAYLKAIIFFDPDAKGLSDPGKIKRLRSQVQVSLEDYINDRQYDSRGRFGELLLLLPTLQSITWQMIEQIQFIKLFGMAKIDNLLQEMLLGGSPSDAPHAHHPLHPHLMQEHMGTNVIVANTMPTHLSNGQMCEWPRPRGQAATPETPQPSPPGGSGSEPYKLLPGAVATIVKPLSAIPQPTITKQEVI
Oxysterols receptor LXR-alpha (Homo sapiens), sequence (Q13133 whole entry, looked up, the tested form may be a part): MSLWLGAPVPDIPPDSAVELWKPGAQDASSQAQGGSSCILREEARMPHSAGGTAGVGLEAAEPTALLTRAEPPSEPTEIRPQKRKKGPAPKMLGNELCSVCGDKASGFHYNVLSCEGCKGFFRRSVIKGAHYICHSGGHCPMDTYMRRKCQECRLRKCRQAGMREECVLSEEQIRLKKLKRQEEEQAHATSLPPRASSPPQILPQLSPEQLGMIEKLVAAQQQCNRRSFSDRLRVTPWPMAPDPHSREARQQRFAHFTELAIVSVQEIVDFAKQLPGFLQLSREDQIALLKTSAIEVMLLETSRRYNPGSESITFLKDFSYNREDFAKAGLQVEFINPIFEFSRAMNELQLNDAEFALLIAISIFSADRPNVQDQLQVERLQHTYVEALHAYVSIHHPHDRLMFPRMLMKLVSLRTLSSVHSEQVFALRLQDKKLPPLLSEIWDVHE
Nuclear respiratory factor 1 (Homo sapiens), sequence (Q16656 whole entry, looked up): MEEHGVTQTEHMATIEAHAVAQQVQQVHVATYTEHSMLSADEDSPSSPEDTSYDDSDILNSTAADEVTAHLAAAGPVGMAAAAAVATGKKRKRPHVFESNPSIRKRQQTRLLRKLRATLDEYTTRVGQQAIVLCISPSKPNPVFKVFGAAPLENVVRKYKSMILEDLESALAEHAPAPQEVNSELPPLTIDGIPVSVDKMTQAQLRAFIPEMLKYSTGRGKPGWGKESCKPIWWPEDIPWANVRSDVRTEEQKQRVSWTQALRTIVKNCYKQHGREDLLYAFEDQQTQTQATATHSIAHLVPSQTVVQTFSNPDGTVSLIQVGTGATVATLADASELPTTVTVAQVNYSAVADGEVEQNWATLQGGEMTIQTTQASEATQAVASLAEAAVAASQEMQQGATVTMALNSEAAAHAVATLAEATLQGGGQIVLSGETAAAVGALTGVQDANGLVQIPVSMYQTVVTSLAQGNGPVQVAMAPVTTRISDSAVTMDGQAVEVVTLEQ
Transcriptional activator Myb (Homo sapiens), sequence (P10242 whole entry, looked up): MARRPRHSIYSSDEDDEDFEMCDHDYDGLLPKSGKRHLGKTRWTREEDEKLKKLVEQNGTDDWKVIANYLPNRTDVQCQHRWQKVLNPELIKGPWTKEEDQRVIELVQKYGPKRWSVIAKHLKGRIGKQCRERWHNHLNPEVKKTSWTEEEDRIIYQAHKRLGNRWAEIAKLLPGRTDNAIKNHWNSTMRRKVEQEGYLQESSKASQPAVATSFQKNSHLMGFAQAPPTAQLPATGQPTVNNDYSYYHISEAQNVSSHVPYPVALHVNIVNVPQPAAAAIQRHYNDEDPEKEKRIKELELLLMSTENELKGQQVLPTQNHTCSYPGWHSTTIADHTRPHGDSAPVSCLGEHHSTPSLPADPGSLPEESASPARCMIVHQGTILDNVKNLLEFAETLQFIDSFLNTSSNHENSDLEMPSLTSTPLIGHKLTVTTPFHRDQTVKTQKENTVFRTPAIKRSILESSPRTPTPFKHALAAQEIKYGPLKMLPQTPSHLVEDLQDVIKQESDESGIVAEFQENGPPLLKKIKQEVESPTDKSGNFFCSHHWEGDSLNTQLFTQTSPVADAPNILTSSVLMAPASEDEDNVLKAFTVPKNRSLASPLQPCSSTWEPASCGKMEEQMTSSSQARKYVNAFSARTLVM

As to `Nc1ccc(-c2ccc(N)c(Cl)c2)cc1Cl`, the result in assay [1], in assay [2], in assay [3], in assay [4], in assay [5] and in assay [6] was inactive. The molecule was called inactive in [7] and in assay [8].
As to `Nc1ncc([N+](=O)[O-])s1`, the molecule was called inactive in assay [1], in assay [3], in [5], in assay [6], in [7] and in assay [8].
As for `CN(C)N=O`, the molecule was called inactive in assay [1], in assay [2], in [3], in assay [5], in assay [6] and in assay [7]. Also, the call in assay [8] was inactive.
Turning to `CCC[CH2][Sn]([CH2]CCC)([CH2]CCC)[O]C(=O)c1ccccc1`, the molecule was called inactive in [1], in assay [4], in assay [6], in assay [9] and in assay [8]. The AC50 in assay [2] is 0.638 µM (active); in assay [3], 0.703 µM (active); in assay [5] it was 0.0161 µM (active).
In the case of `Fc1ccc(C2(Cn3cncn3)OC2c2ccccc2Cl)cc1` (configuration not stated), the call in assay [10], in assay [5], in assay [6], in assay [7] and in [8] was inactive.
As to `Cc1ccccc1N`, the result in [1], in assay [2], in assay [4], in assay [5], in assay [6] and in [7] was inactive. Moreover, the call in assay [8] was inactive.
On to `C1CCC(NC2CCCCC2)CC1`, for which the molecule was called inactive in [10], in assay [4], in assay [6], in assay [7] and in [8].
As for `O=C(O)C(F)(F)C(F)(F)C(F)(F)C(F)(F)C(F)(F)C(F)(F)F`, the outcome in assay [1], in [2], in [3], in [4], in [5] and in assay [6] was inactive. Also, the molecule was classed as inactive in assay [8].
On to `ClC1(Cl)C2(Cl)C3(Cl)C4(Cl)C(Cl)(Cl)C5(Cl)C3(Cl)C1(Cl)C5(Cl)C24Cl` (configuration not stated), for which the molecule was classed as inactive in assay [1], in assay [3], in assay [5], in assay [6], in assay [7] and in assay [8].
On to `COC[C@H](C)N(C(=O)CCl)c1c(C)csc1C`, for which the outcome in assay [1], in assay [3], in assay [4], in [5], in assay [6] and in assay [7] was inactive. The molecule was called inactive in assay [8].
Turning to `CC(=[OH+])/C=C(/C)[O-].CC(=[OH+])/C=C(/C)[O-].CC(=[OH+])/C=C(/C)[O-].[Al]`, the outcome in assay [1], in assay [2], in assay [3], in [5], in assay [6] and in assay [7] was inactive. Moreover, the molecule was classed as inactive in [8].
Turning to `O=C(c1ccccc1)C(Cl)Cl`, the result in [1], in assay [2], in assay [4], in [5] and in assay [6] was inactive. In addition, the results for the AC50 in [7] and in assay [8] were 24.8 µM (active) and 25.1 µM (active), respectively.
As for `COc1ccc(C=O)cc1OC`, the molecule was classed as inactive in [1], in assay [2], in assay [3], in assay [4], in [5] and in assay [6]. In addition, the result in [7] and in [8] was inactive.
Take `CCCCCCCCc1ccc(O)cc1`: the result in assay [1], in assay [2], in assay [3], in assay [4], in [5] and in assay [6] was inactive. Also, the result in assay [7] and in assay [8] was inactive.
Consider `O=P(O)(O)CN(CP(=O)(O)O)CP(=O)(O)O`, for which the molecule was called inactive in assay [1], in assay [2], in assay [4], in assay [5], in assay [6] and in assay [7]. Besides, the outcome in [8] was inactive.
`Cl/C=C/Cl`: the molecule was called inactive in assay [1], in assay [2], in [3], in assay [6], in assay [7] and in assay [8].
Take `ClCc1ccccn1`: the molecule was called inactive in assay [1], in assay [2], in assay [3], in [4], in assay [6] and in [8].
For the molecule `CC(C)(c1ccc(OCC2CO2)cc1)c1ccc(OCC2CO2)cc1` (configuration not stated), the call in assay [1], in assay [4], in assay [5], in [6], in assay [7] and in assay [8] was inactive.
`CC(C#N)CCC#N` (configuration not stated): the outcome in assay [1], in assay [2], in assay [3], in assay [5], in [6] and in assay [7] was inactive. Also, the outcome in [8] was inactive.
Take `CNC(=O)O/N=C/C(C)(C)S(C)=O` (configuration not stated): the call in assay [1], in assay [3], in assay [6], in [7] and in assay [8] was inactive.
Take `COc1cc(-c2ccc(N)c(OC)c2)ccc1N`: the molecule was classed as inactive in [1], in assay [2], in assay [3], in assay [5], in assay [6] and in assay [7]. Also, the molecule was classed as inactive in assay [8]. Moreover, in assay [8], the AC50 was 79.8 µM (active).
Turning to `Cl/C=C\C[N+]12CN3CN(CN(C3)C1)C2`, the call in [1], in assay [2], in [4], in assay [5], in assay [6] and in [7] was inactive. For the same molecule, in [8], the outcome was inactive.
Turning to `C=CC#N`, the result in assay [10], in assay [4], in [5], in assay [6], in assay [7] and in assay [8] was inactive.
Consider `Nc1cccc(Cl)c1`, for which the outcome in assay [1], in [4], in assay [5], in [6], in [7] and in assay [8] was inactive.
With `OCC(O)CCl` (configuration not stated), the call in assay [1], in [3], in assay [5], in [6], in assay [7] and in assay [8] was inactive.
`C[C@]12CC[C@H](O)CC1=CC[C@@H]1[C@@H]2CC[C@]2(C)C(=O)CC[C@@H]12`: the call in assay [1], in assay [3], in [4], in assay [6], in assay [7] and in assay [8] was inactive.
Consider `CCN(CC)C(=O)Cl`, for which the call in assay [1], in [2], in assay [3], in assay [4], in assay [6] and in assay [7] was inactive. Besides, the outcome in assay [8] was inactive.
For `C[C@H]1O[C@@H](O[C@H]2[C@@H](O)C[C@H](O[C@H]3[C@@H](O)C[C@H](O[C@H]4CC[C@@]5(C)[C@H](CC[C@@H]6[C@@H]5CC[C@]5(C)[C@@H](C7=CC(=O)OC7)CC[C@]65O)C4)O[C@@H]3C)O[C@@H]2C)C[C@H](O)[C@@H]1O`, the call in [1], in [2], in [3] and in assay [5] was inactive. In addition, the AC50 in [6] is 0.0564 µM (active); in assay [8] it was 0.171 µM (active).
As to `C=CC(=O)OCCCCCC(C)C`, the molecule was classed as inactive in assay [2], in assay [5], in assay [6], in assay [7] and in assay [8].
Regarding `ClC1=C(Cl)[C@]2(Cl)[C@H]3[C@H]([C@H]4C=C[C@H]3C4)[C@@]1(Cl)C2(Cl)Cl`, the molecule was called inactive in assay [3], in assay [4], in assay [5], in assay [6], in [7] and in assay [8].
Regarding `CCOC(=O)/C=C(C)/C=C/C[C@@H](C)CCCC(C)C`, the call in assay [2], in assay [3] and in assay [4] was inactive. The AC50 in assay [5] was 125 µM (active); in [6] it was 152 µM (active); in assay [7] it was 65.2 µM (active); in [8], 180 µM (active).
Turning to `CCC(=O)c1ccccc1`, the call in [3], in [4], in assay [6] and in assay [8] was inactive.
